For 15 compounds, Potency, activity change, negative = inhibition and activity, negative = inhibition results are on record in PubChem BioAssay (NCATS).

Each structure is given as a SMILES string. A number with no mark means an inactive call. Records with an inconclusive call do not appear. The source made the active and inactive calls. Unless noted, calls come from the whole dose curve; as a rule, active = well fitted curve in either direction with a large enough effect (not every such curve was filed as active); inconclusive = small, poorly fitted or top-dose-only effect, or another doubt; inactive = flat fitted curve, though single readings scatter.

In test [1] the target is Lysosomal acid glucosylceramidase (Homo sapiens) (UniProt P04062). Put plainly: Glucocerebrosidase-p2 (AID 348; in the data active = potency below about 10 µM; note: potency is the fitted concentration of half-maximal effect). Conditions: purified GBA, blue fluorogenic substrate, 40 min. The method, boiled down:
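Normal human glucocerebrosidase (0.2 nM) with blue fluorogenic substrate (80 uM final) in citrate/phosphate pH 5.9 with 10mM sodium taurocholate, 0.01% tween-20; 40 min RT, NaOH/glycine stop; fluorescence Ex 365/Em 440; AC50 from a titration from 0.6 nM upwards.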

Test [2] is described as follows: AP1 Signaling Pathway (AID 357).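 Note: ME-180 reporter cells stimulated with EGF at its EC50 level; % is set by controls: 0 for no effect and ±100 for the full control effect.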 As to conditions: ME-180 AP-1-bla reporter, EGF-induced, beta-lactamase ratio, 5 h; at 7.69 µM (top of the series) unless noted. In short, it runs like this:
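In this screen, ME-180 cells in Opti-MEM with 0.5% dialyzed FBS received EC50 EGF and compound titrations for 5 h. AP-1 reporter beta-lactamase was detected via CCF4 ratio, giving AC50 for positive and negative modulators.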

For test [3], the target named is Cytochrome P450 1A2 (Homo sapiens) (UniProt P05177). In words: p450-cyp1a2 (AID 410; calls by dose curve; note: potency is the fitted concentration of half-maximal effect). Conditions: recombinant CYP1A2, luciferin-ME demethylation, luminescence; series mostly up to 11.4 µM. The method, boiled down: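 O-Demethylation of luciferin 6' methyl ether by human CYP1A2 is monitored as luciferase luminescence. Substrate sits at Km (100uM); enzyme is 20nM. Values are scaled to 57 uM furafylline as maximal inhibition.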
Cytochrome P450 1A2 (Homo sapiens), sequence (P05177 whole entry, looked up): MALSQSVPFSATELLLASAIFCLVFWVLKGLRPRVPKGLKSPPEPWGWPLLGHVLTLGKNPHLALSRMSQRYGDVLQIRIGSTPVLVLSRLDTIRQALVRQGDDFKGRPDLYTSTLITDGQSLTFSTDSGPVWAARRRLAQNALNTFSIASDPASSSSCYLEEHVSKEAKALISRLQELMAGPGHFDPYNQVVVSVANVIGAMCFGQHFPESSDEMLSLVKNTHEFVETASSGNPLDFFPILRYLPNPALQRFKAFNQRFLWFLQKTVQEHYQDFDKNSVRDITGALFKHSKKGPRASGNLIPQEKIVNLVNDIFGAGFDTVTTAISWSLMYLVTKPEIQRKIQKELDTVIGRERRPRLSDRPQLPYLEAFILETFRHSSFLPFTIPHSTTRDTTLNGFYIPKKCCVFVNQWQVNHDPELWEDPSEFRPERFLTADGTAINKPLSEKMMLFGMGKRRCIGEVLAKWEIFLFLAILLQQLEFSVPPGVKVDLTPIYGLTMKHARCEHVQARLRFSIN

Test [4] is described as follows: NFAT Signaling Pathway (AID 444).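 Note: carbachol stimulus at about its EC50 of 1 µM final; % is set by controls: 0 for no effect and ±100 for the full control effect.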 As to conditions: Jurkat NFAT-bla M1, carbachol, beta-lactamase ratio, 5 h; at 7.69 µM (top of the series) unless noted. In short, it runs like this:
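Read-out: CCF4 FRET ratio (460 nm/530 nm) after 1 h RT dye loading, used for %activity and AC50 from titration series. Cells: Jurkat NFAT-β-lactamase/M1 line, treated with compound plus 1 uM carbachol for 5 h, 37 °C.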

Test [5] deals with Glucocorticoid receptor (Homo sapiens) (UniProt P04150). In words: GR-GFP Redistribution (AID 450;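 active = compounds whose dose series gives a full or clear partial fitted curve of increased nuclear translocation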; note: potency is the fitted concentration of half-maximal effect). Conditions: U2OS GR-GFP nuclear translocation, laser cytometry, 2 h.
Glucocorticoid receptor (Homo sapiens), sequence (P04150 whole entry, looked up): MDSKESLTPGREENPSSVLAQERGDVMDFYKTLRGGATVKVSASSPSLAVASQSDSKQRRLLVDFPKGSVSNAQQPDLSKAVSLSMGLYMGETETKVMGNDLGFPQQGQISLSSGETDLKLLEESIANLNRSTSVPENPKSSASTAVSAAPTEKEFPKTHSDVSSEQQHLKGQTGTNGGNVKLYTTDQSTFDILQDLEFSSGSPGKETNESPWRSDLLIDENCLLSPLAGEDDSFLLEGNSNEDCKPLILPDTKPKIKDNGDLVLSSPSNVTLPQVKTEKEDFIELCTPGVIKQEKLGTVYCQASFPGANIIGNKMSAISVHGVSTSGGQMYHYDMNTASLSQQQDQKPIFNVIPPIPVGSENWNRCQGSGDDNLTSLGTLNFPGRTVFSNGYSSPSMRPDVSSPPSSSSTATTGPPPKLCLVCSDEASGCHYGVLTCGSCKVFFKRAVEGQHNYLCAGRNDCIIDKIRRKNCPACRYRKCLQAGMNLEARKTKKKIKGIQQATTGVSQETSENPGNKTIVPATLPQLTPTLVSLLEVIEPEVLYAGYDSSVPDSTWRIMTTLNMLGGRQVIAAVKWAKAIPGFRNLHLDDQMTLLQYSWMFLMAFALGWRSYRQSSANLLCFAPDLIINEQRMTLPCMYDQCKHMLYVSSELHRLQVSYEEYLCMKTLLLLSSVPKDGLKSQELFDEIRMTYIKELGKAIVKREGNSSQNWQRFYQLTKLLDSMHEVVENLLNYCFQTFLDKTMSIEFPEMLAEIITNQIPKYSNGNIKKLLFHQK
For test [6] the target is unchanged. Put plainly: GR-EFC Redistribution (AID 451; calls by dose curve; note: potency is the fitted concentration of half-maximal effect). Conditions: CHO-K1 GR-EFC translocation, beta-gal luminescence, 2 h. The method, boiled down:
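Translocation of GR-ED fusion to nuclear EA restores b-gal, read by luminescence after 1 h room-temperature detection. Engineered CHO-K1 biosensor cells, 1,000/well, exposed 2 h at 37 C to titrations up to 46 uM final.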

Test [7] deals with Mitogen-activated protein kinase 10 (Mus musculus) (UniProt Q61831). Put plainly: JNK3 AlphaScreen Assay (AID 530).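 Note: kinase came from lysate of stimulated human HepG2 cells; signal reports phosphorylation of biotinylated GST-cJun 1-79 at Ser73 with 10 µM ATP; % is set by controls: 0 for no effect and ±100 for the full control effect.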 Conditions: JNK3 lysate, c-Jun phosphorylation; series mostly up to 11.4 µM. The method, boiled down:
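qHTS titrations with 15 min compound pre-incubation before adding ATP (10 uM final). Read-out: AlphaScreen of Ser73-phosphorylated biotin-GST-cJun using HepG2 lysate JNK3 activated by IL-1β and TNFα.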
(Alpha assays give light when donor and acceptor beads are brought close together.)

Test [8] addresses 3',5'-cyclic-AMP phosphodiesterase 4B (Homo sapiens) (UniProt Q07343). In words: qHTS Assay for Inhibitors of PDE-IV (AID 607; active = well fitted activation curve with a large enough effect in the main read-out, with a control signal flat, not every such curve was filed as active; note: % of control where 0% means no effect). Conditions: HEK293 ACTOne CNG channel cells, membrane potential fluorescence; series mostly up to 22.9 µM. The method, boiled down: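 Cell-based read-out of cAMP via a modified cyclic nucleotide-gated channel and membrane potential dye (535/590 nm) in HEK293 cells expressing PDE4 endogenously. Compounds tested up to 22.9 uM final; 100 uM RO 20-1724 reference.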
On the technique in general: qHTS replaces the single test concentration by a dilution series.

The target in test [9] is Cytochrome P450 2C19 (Homo sapiens) (UniProt P33261). Put plainly: qHTS Assay for Inhibitors and Substrates of Cytochrome P450 2C19 (AID 899; active = well fitted curve in the direction sought with a large enough effect; an effect the other way counts as inactive or inconclusive; note: nearly all actives have a fitted effect of over 60% in size; note: potency is the fitted concentration of half-maximal effect). As to conditions: recombinant CYP2C19, luciferin-H EGE luminescence; series mostly up to 11.4 µM. In short, it runs like this: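 Luminescence readout of luciferin formed from 10uM Luciferin-H EGE (KM level) by 5 nM CYP2C19 in 50mM KPO4. 60 min NADPH-driven reaction at 37C after 10 min compound preincubation; data scaled to 57uM ketoconazole inhibition.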
Cytochrome P450 2C19 (Homo sapiens), sequence (P33261 whole entry, looked up): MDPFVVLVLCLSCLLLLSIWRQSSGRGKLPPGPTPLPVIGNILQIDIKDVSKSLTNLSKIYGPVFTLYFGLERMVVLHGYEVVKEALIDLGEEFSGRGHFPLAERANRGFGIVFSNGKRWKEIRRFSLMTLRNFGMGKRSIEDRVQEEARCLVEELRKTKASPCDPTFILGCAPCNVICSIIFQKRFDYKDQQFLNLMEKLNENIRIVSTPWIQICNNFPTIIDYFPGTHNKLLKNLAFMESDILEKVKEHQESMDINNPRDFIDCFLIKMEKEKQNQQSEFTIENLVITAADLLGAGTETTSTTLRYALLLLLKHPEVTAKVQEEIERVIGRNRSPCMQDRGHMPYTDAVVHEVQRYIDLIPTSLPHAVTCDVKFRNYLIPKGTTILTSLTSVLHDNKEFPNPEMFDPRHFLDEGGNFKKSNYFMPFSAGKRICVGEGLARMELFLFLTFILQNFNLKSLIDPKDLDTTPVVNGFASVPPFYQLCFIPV

Test [10] can be described thus: Stat Signaling Pathway (AID 446).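 Note: ME-180 cervical cancer cells given 40 pM IL-6 alongside compound; SIE-controlled beta-lactamase reporter measured as 460/530 nm FRET emission ratio; % is set by controls: 0 for no effect and ±100 for the full control effect.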 Conditions: ME-180 (cervical carcinoma) SIE beta-lactamase reporter, IL-6 stimulated, 5 h; at 7.69 µM (top of the series) unless noted. In short, it runs like this: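 FRET read-out (405 nm excitation, 460/530 nm emission) of a beta-lactamase reporter under a STAT-inducible element in ME-180 cervical carcinoma cells. Cells with compound receive 40 pM IL-6 for 5 h. Values are normalised to AC90 stimulation and AC90 JAK-inhibitor controls.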

Test [11] has as its target Cytochrome P450 2C9 (Homo sapiens) (UniProt P11712). Put plainly: qHTS Assay for Inhibitors and Substrates of Cytochrome P450 2C9 (AID 883; active = well fitted curve in the direction sought with a large enough effect; an effect the other way counts as inactive or inconclusive; note: nearly all actives have a fitted effect of over 60% in size; note: potency is the fitted concentration of half-maximal effect). As to conditions: recombinant CYP2C9, luciferin-H luminescence, 60 min; series mostly up to 11.4 µM. The method, boiled down: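 Luminescent read-out of deoxyluciferin hydroxylation, normalized to 57uM sulphaphenazole (AC100). Reaction: 10nM enzyme, 100uM Luciferin-H (equal to KM), 25mM KPO4, 10 min compound preincubation, then 60 min with NADPH regeneration, both at 37C.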

The target in test [12] is Cytochrome P450 3A4 (Homo sapiens) (UniProt P08684). Put plainly: qHTS Assay for Activators of Cytochrome P450 3A4 (AID 885; active = well fitted curve in the direction sought with a large enough effect; an effect the other way counts as inactive or inconclusive; note: nearly all actives have a fitted effect of over 65% in size). Conditions: recombinant CYP3A4, Luciferin-PPXE luminescence, 60 min; series mostly up to 11.4 µM. The method, boiled down:
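Luminescent readout of luciferin formed from 25 uM Luciferin-PPXE (KM level) by 20 nM CYP3A4 in 200 mM KPO4, with 60 min NADPH-driven reaction at room temperature after 10 min compound exposure. Ketoconazole (57 uM) defined 100% inhibition.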

Lysosomal acid glucosylceramidase (Homo sapiens), sequence (P04062 whole entry, looked up): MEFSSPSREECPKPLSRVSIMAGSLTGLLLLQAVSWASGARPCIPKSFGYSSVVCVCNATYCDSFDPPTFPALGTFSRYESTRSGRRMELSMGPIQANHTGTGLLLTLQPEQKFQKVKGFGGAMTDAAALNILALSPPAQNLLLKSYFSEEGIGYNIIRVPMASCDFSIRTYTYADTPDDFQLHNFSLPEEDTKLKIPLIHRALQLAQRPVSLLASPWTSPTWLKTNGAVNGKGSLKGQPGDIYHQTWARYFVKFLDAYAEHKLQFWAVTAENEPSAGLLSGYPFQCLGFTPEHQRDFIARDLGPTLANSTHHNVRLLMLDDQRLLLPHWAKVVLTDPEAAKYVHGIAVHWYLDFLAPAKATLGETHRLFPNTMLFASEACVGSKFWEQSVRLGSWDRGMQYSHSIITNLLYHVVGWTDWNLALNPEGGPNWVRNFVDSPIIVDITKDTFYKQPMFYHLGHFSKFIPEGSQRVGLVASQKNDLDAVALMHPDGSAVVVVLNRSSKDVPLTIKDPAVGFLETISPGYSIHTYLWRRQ
Cytochrome P450 2C9 (Homo sapiens), sequence (P11712 whole entry, looked up): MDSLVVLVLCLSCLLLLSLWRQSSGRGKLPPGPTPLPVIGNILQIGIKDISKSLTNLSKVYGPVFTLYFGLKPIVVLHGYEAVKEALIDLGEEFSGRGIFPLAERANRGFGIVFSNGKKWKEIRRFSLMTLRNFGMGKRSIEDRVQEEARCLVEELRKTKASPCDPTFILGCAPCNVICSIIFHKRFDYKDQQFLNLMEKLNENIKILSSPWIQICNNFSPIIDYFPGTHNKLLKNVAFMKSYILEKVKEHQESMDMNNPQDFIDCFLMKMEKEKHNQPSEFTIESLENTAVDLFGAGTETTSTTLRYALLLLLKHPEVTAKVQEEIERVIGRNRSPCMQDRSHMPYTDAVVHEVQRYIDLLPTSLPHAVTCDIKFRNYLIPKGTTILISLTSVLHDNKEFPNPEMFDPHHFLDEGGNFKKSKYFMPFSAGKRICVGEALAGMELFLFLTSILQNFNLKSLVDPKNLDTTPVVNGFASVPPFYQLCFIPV
3',5'-cyclic-AMP phosphodiesterase 4B (Homo sapiens), sequence (Q07343 whole entry, looked up): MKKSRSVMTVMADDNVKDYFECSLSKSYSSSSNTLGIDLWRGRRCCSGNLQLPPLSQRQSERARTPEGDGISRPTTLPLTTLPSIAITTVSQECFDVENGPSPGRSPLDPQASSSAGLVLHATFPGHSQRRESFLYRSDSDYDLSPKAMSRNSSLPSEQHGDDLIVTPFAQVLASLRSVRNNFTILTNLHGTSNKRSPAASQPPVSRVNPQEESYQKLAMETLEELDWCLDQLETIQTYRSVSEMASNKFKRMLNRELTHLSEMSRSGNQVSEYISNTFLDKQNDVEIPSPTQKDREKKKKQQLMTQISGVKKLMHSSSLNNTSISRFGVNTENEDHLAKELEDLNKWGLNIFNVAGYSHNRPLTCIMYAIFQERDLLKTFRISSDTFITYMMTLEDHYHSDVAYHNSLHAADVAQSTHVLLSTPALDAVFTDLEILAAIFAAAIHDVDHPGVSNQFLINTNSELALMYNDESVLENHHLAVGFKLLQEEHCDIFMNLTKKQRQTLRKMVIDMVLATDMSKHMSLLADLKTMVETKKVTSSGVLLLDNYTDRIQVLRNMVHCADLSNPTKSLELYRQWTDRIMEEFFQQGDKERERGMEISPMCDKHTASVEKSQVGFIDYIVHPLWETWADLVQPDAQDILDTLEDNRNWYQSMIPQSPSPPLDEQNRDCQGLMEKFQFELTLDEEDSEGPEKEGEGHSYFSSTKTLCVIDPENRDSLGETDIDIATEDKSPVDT
Cytochrome P450 3A4 (Homo sapiens), sequence (P08684 whole entry, looked up): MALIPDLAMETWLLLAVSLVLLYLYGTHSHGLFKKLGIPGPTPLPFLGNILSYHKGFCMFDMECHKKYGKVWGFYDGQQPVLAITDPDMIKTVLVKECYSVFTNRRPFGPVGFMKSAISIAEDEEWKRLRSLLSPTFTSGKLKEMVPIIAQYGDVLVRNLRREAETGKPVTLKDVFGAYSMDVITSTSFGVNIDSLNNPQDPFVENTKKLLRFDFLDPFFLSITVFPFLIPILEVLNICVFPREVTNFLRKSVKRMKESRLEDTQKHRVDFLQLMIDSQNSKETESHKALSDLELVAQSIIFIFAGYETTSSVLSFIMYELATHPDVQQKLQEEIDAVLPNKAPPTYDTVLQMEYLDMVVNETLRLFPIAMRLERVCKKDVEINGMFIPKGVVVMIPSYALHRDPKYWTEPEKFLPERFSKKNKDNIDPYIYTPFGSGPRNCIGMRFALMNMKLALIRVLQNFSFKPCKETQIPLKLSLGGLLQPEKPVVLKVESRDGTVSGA

Take `CC(C)NC[C@@H](O)c1ccc(O)c2ncccc12`: the Potency in [1] was above 11.4 µM; in test [5], above 46 µM; in test [6] it was above 9.22 µM. Moreover, the activity change, negative = inhibition is -5.62% in test [2], -12.1% [at 2.29 µM] in test [3] and 14% in [4]. The Potency entry in test [7], in test [8] and in test [9] was “inactive” throughout.

On to `CN(C)CCCN1CCC2(CCC(C(C)(C)C)CC2)CC1`, for which the Potency in test [1] is above 11.4 µM; in [5], above 46 µM; in test [6], above 9.22 µM. Further, the activity change, negative = inhibition in test [2] was -6.54%. The Potency entry in test [3] and in test [7] was “inactive” throughout. For the same compound, the activity, negative = inhibition in [10] is 8.08%.

For `O=C(O)c1ccccc1-c1ccccc1C(=O)Nc1ccc2c(c1)Cc1cc(F)ccc1-2`, the Potency is above 11.4 µM in [1], 3.98 µM (active) in test [3], above 9.22 µM in test [6] and 2.51 µM (active) in test [11]. In addition, the activity change, negative = inhibition in [2] is -17.3%; in test [4], -16.2%. Also, the Potency result in test [7] and in test [8] was “inactive” each time.

`CC(C)C12CC[C@@]3(CC[C@H]4[C@@](C)(CCC[C@]4(C)C(=O)O)[C@@H]3C1)[C@@H](CN)C2`: the Potency in test [1] was above 11.4 µM; in [5], above 46 µM; in test [6], above 9.22 µM. Also, the activity change, negative = inhibition in [2] is -3.83%. Further, the Potency entry in test [3], in test [7] and in test [8] was “inactive” throughout. Further, the activity, negative = inhibition in test [10] was 1.18%.

Consider `Cc1cc(C)cc(C(=N)c2ccccc2Cc2cccc3ccccc23)c1`, for which the Potency in test [1] was above 11.4 µM; in [5] it was above 46 µM; in [6], above 9.22 µM; in [9], 1.58 µM (active). The activity change, negative = inhibition in test [2] is 1.53%; in [3], -5.4% [at 2.29 µM]. Further, the activity, negative = inhibition in test [10] was 8.92%. The Potency entry in test [7], in [8], in [11] and in test [12] was “inactive” in each case.

`Cc1ncn(-c2ccccc2O)c1C`: the Potency in [1] is above 11.4 µM; in test [3] it was 0.794 µM (active); in [5], above 46 µM; in [6] it was above 9.22 µM. In addition, the activity change, negative = inhibition in test [2] is 4.1%. In addition, the activity, negative = inhibition in [10] was 6.2%. Also, the Potency entry in test [7] and in test [8] was “inactive” in each case.

Take `c1ccc([P+](CC[P+](c2ccccc2)(c2ccccc2)c2ccccc2)(c2ccccc2)c2ccccc2)cc1`: the Potency was above 11.4 µM in test [1], above 46 µM in test [5] and above 9.22 µM in [6]. For the same compound, the activity change, negative = inhibition in [2] was 1.2%. The Potency result in test [3], in test [7] and in test [8] was “inactive” in each case. Moreover, the activity, negative = inhibition in test [10] is 7.49%.

In the case of `Cc1ccc(S(=O)(=O)Nc2ccccc2C=O)cc1`, the Potency in test [1] is above 11.4 µM; in test [5] it was above 46 µM; in test [6], above 9.22 µM; in test [9], 5.01 µM (active). In test [2], the activity change, negative = inhibition was -0.783%. The Potency result in test [3], in test [7], in test [8] and in test [11] was “inactive” each time. Further, the activity, negative = inhibition in test [10] is 24%.

Regarding `N#CC(C#N)=NNc1ccc2cn[nH]c2c1`, the Potency in [1] is above 11.4 µM; in [3], 1.26 µM (active); in test [5], above 46 µM; in test [6] it was above 9.22 µM; in test [11] it was 2.51 µM (active). For the same compound, the activity change, negative = inhibition in test [2] is 1.21%. Further, the activity, negative = inhibition in test [10] was -12%. Also, the Potency entry in [7], in test [8] and in test [12] was “inactive” in each case.

Turning to `Cc1cc(Cc2cc(C)cc(C(C)(C)C)c2O)c(O)c(Cc2cc(C)cc(C(C)(C)C)c2O)c1`, the Potency in test [1] is above 11.4 µM; in [5], above 46 µM; in [6] it was above 9.22 µM; in test [11], 3.16 µM (active); in test [9], 3.16 µM (active). The activity change, negative = inhibition was -27.2% in test [2] and -15.6% [at 2.29 µM] in test [3]. Besides, the activity, negative = inhibition in test [10] was 6.72%. Further, the Potency result in test [7] and in [8] was “inactive” in each case.

On to `Oc1ccc2ccccc2c1/C=C\c1ccc2c(Br)cc(Br)c(O)c2n1`, for which the Potency in test [1] is above 11.4 µM; in test [3], 3.98 µM (active); in [5] it was above 46 µM; in [6], above 9.22 µM; in test [11], 2.51 µM (active). For the same compound, the activity change, negative = inhibition in test [2] was -7.49%. Besides, the activity, negative = inhibition in test [10] is 1.04%. Further, the Potency entry in test [7] and in [8] was “inactive” in each case.

With `O=C(O)C[C@H](S)C(=O)O`, the Potency in [1] is above 11.4 µM; in test [5] it was above 46 µM; in [6], above 9.22 µM. Also, in [2], the activity change, negative = inhibition is -3.09%. The Potency result in test [3], in test [7] and in test [8] was “inactive” each time. Further, the activity, negative = inhibition in [10] is -8.04%.

Consider `COc1ccc(Cc2ccccc2C(=O)O)c2ccccc12`, for which the Potency in test [1] was above 11.4 µM; in [5], above 46 µM; in test [6] it was above 9.22 µM; in test [11], 3.98 µM (active). In addition, the values for the activity change, negative = inhibition in test [2] and in test [3] were -1.93% and 2.8% [at 2.29 µM], respectively. In test [10], the activity, negative = inhibition was -28.9%. Besides, the Potency entry in test [7] and in test [8] was “inactive” throughout.

For the compound `O[C@@H](c1cc(C(F)(F)F)nc2c(Cl)cc(Cl)cc12)[C@@H]1CCCCN1`, the Potency is above 11.4 µM in [1], 3.98 µM (active) in test [3], above 46 µM in test [5] and above 9.22 µM in [6]. The activity change, negative = inhibition in [2] is 14.2%. In addition, the activity, negative = inhibition in test [10] was -0.0324%. Further, the Potency entry in test [7] and in test [8] was “inactive” throughout.

In the case of `Nc1[nH]c(=S)[nH]c(=O)c1N=Nc1c(Br)cc(S(N)(=O)=O)cc1Br`, the Potency was above 11.4 µM in test [1], 3.16 µM (active) in test [3], above 46 µM in test [5] and above 9.22 µM in test [6]. In addition, the activity change, negative = inhibition in [2] is 1.56%. For the same compound, the activity, negative = inhibition in test [10] is 12%. The Potency entry in test [7], in test [8], in test [11] and in [9] was “inactive” in each case.
